This is an account of results in PubChem BioAssay AID977622 (Broad Institute, 2014).

A short description of assay [1]: wild-type E. coli growth inhibition versus h38 humanized strain – h38 mutant RFP, wild-type GFP, cherry-pick, dose response (AID 977622). The note with it: activity change: E. coli mixed culture, total growth OD600 at 50 uM, at 50 µM.
Assay [2] deals with E. coli h38 humanized mutant ribosome RFP fluorescence, mixed culture, 24 h. The assay is described as above. Conditions: h38 mutant RFP at 50 uM; at 50 µM.

Among all 1,900 compounds or so, fewer than 10 were called active. Not shown: some 39% with an inconclusive outcome.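 The calls were made as follows: active = Green signal of the normal strain falls at least twice as much as red signal of the resistant mutant, with overall culture growth loss under a set limit; inconclusive = no clear call, values can overlap the other calls; inactive = the rest.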 Not all results are given here.

`CN(C)CCCN(C(=O)CCOc1ccccc1)c1nc2c(F)cccc2s1`: in assay [1], the activity change was -10.6% and the compound was classed as inactive. For the same compound, the activity change in assay [2] is -7.27%.
For `CC(NC(=O)c1ccc(CS(=O)(=O)c2ccc(Cl)cc2)o1)c1ccc2c(c1)OCCO2` (stereo unspecified), in assay [1], the activity change was -24.9% and the outcome was inactive. For the same compound, the activity change in assay [2] turned out to be 17.5%.
Consider `NS(=O)(=O)c1ccc(NC(=O)c2cc(Cl)sc2Cl)cc1`, for which, in assay [1], the activity change was 0.867% and the call was inactive. Moreover, the activity change in assay [2] was 13.3%.
Turning to `CC(C)(CC(=O)O)CC(=O)NCc1c(Cl)cccc1Sc1ccc(Cl)cc1`, in assay [1], the activity change was -12.9% and the call was inactive.
For `C[C@H]1CN([C@@H](C)CO)C(=O)c2c(c3ccccc3n2C)-c2ccccc2CO[C@@H]1CN(C)Cc1ccncc1`, in assay [1], the activity change is -20.6% and the result was inactive. In addition, the activity change in assay [2] is -32.1%.
Regarding `CCCCc1n(CC(=O)c2ccc(Cl)cc2)c2ccccc2[n+]1C`, in assay [1], the activity change was -11.8% and the outcome was inactive. The activity change in assay [2] amounted to 5.85%.
The like results for `Cc1noc(C)c1NC(=O)Nc1ccc2c(c1)C(=O)N([C@H](C)CO)C[C@H](C)[C@H](CN(C)C(=O)Nc1ccc3c(c1)OCO3)OCCCC[C@H](C)O2` were, in that order, -22%, “inactive” and -9.02%.
Taken in the same sequence, the figures for `Cc1cccc(-c2ccc([C@H]3[C@@H](CO)N4CCCCN(S(=O)(=O)c5ccccc5C)C[C@@H]34)cc2)c1` were -22.4%, “inactive” and 18.9%.
Regarding `Cc1ccccc1CSCC(=O)Nc1ccccc1F`, the values for the activity change in assay [1] and in assay [2] were 0.464% and -14.9%, respectively. Further, the compound was called inactive in assay [1].
As for `Cc1ccc(-n2nnnc2SCC(=O)NC2CCCc3ccccc32)cc1` (stereo unspecified), the compound was classed as inactive in assay [1]. Moreover, the activity change in assay [2] amounted to 6.43%.
`Cc1ccc(C(=O)Nc2cccc3[nH]c(C(F)(F)F)nc23)cc1`: the activity change in assay [1] is -24.3%; in assay [2], -27.5%. The call in assay [1] was inactive.
For the compound `CS(=O)(=O)Nc1ccccc1C(=O)NCCSc1ccccc1`, in assay [1], the call was inactive. Moreover, the activity change in assay [2] was -11.5%.
`O=C(C[n+]1ccn(-c2ccccc2)c1)c1ccc([N+](=O)[O-])cc1`: in assay [1], the activity change is -2.75% and the call was inactive. The activity change in assay [2] was -5.23%.
The like results for `CCOC(=O)c1cnc2ccccc2c1NCc1ccco1` were, in that order, -29.3%, “inactive” and -3.48%.
Taken in the same sequence, the figures for `NC(=O)C1CCN(c2cc(Cl)ccc2[N+](=O)[O-])CC1` were -7.61%, “inactive” and -0.291%.
The like results for `COCCn1c(SCc2nc3ccccc3s2)nc2ccccc21` were, in that order, 15.3%, “inactive” and 9.77%.
With `CC(=O)c1cccc(NC(=O)COC(=O)CCC(=O)c2ccc(F)cc2)c1`, in assay [1], the activity change is -8.28% and the compound was called inactive. Further, in assay [2], the activity change is 14.5%.
On to `OCCC1CN(Cc2cnc(-c3ccc(Cl)cc3)nc2)CCN1C1CCCCC1` (stereo unspecified), for which, in assay [1], the activity change was -4.88% and the outcome was inactive.
For the compound `CN1c2ccccc2-c2nc3ccccc3n2C1c1ccncc1` (stereo unspecified), the activity change was -2.28% in assay [1] and -4.12% in assay [2]. Further, in assay [1], the compound was called inactive.
The like results for `C=C1c2cc3c(cc2NC(=S)N1Cc1ccccc1)OCO3` were, in that order, -19.2%, -23.6% and “inactive”.
With `CC(=O)c1cccc(NC(=O)C2CCCN(S(C)(=O)=O)C2)c1` (stereo unspecified), in assay [1], the activity change is 4.2% and the call was inactive.
With `CC(C)CC#Cc1ccc([C@@H]2[C@@H](CO)N3C(=O)CN(C(=O)Cc4ccccc4)C[C@@H]23)cc1`, the activity change was determined as 9.26% in assay [1] and 19.9% in assay [2]. In addition, the result in assay [1] was inactive.
On to `OC(COc1ccc(Cl)cc1)CN1CCN(c2ccccn2)CC1` (stereo unspecified), for which, in assay [1], the activity change was -8.02% and the outcome was inactive.
For `CN(CC(=O)Nc1cccc(F)c1)C(=O)Cn1c(=O)oc2ccccc21`, in assay [1], the activity change was found to be 2.16% and the compound was classed as inactive. The activity change in assay [2] is 60%.
With `CCN(CC)S(=O)(=O)c1ccc(O)c(C(=O)OCC(=O)NC23CC4CC(CC(C4)C2)C3)c1`, in assay [1], the activity change is -19.8% and the result was inactive.
`CC1(CCC(=O)N2CCCC(N3CCN(c4ccc(F)cc4)CC3)C2)CC1` (stereo unspecified): in assay [1], the activity change is -2.02% and the outcome was inactive. For the same compound, the activity change in assay [2] came to 22.3%.
The like results for `CCc1ccc(NC(=O)CCc2c(C)nn(-c3ccc(N4CCCCC4)nn3)c2C)cc1` were, in that order, -4.17%, “inactive” and -12.8%.
In the case of `COc1cccc(C(=O)c2c[nH]c(C(=O)NCc3cccnc3)c2)c1`, the activity change in assay [1] is -3.41%; in assay [2], 13.5%. The outcome in assay [1] was inactive.
For `COc1ccc(NS(=O)(=O)c2cc(NC(=O)CNC(=O)c3cccc(OC)c3)ccc2C)cc1`, in assay [1], the activity change was -27.6% and the call was inactive. For the same compound, the activity change in assay [2] is -12.3%.
For `O=C(Nc1ccc(Cl)cn1)c1ccc([N+](=O)[O-])o1`, in assay [1], the activity change was -3.86% and the call was inactive. Moreover, the activity change in assay [2] came to 54.7%.
For `COc1cccc(CC(=O)OC(C)C(=O)NCc2ccc3c(c2)OCO3)c1` (stereo unspecified), in assay [1], the activity change was -31% and the compound was called inactive. In addition, the activity change in assay [2] was determined as 6.13%.
Taken in the same sequence, the figures for `O=S(=O)(Cc1ccccc1)N1CCCCN2[C@@H](CO)[C@H](c3ccc(C#Cc4ccccc4)cc3)[C@@H]2C1` were 2.15%, “inactive” and 11.8%.
Taken in the same sequence, the figures for `Nc1[nH]c(C(=O)c2ccccc2)c(-c2ccc(Cl)cc2)c1C(=O)NCCc1c[nH]c2ccccc12` were -15.2%, “inactive” and 2%.
For `Cc1ccccc1-n1c([C@@H]2C[C@H]2c2ccccc2)n[nH]c1=S`, in assay [1], the activity change is -23.8% and the compound was classed as inactive.
As to `COc1ccc(OC)c(NC(=O)COC(=O)CCNc2ccccc2OC)c1`, in assay [1], the activity change is -9.13% and the outcome was inactive. Besides, the activity change in assay [2] was -0.869%.
The like results for `Cc1ccc(NC(=O)c2ccc3c(c2)OCO3)cc1S(=O)(=O)N1CCOCC1` were, in that order, -35.8%, “inactive” and -6.07%.
Taken in the same sequence, the figures for `COc1ccc(NC(=O)CN(c2ccccc2OC)S(=O)(=O)c2cccs2)cc1Cl` were -14.2%, “inactive” and 19%.
The like results for `Cc1cccc(OCCC(=O)N(C)CC(=O)Nc2cccc3ccccc23)c1` were, in that order, -25.4%, “inactive” and 27.9%.
